This note sets out measurements from the supplement of paper PMC13094657.

± gives the standard deviation of the averaged measurements.
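Note: viability of the cells left after supernatant collection, read with Deep Blue dye added for 4 h, as absorbance at 570 nm minus 600 nm.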

The subject of the experiment is MDA-MB-231. Description: cell viability relative to vehicle unstimulated control (fraction); higher = more viable cells. The settings on record: pre-treatment time: 18 h then 24 h IFNg/TNF.
On to `CC[C@@H](C(=O)[C@@H](C)[C@@H](O)[C@H](C)CCc1ccc(C)c(O)c1C(=O)O)[C@H]1O[C@](CC)([C@H]2CC[C@](O)(CC)[C@H](C)O2)C[C@@H]1C` [Lasalocid (sodium)] (compound dose: 10 uM), for which the cell viability was 0.865 ± 0.04.
`CC(=O)OC/C1=C/[C@H]2[C@@H](OC(=O)/C=C/c3ccccc3)[C@@H](C)C[C@]2(OC(C)=O)C(=O)/C(C)=C/[C@@H]2[C@H](CC1)C2(C)C` [Euphorbia factor L7a] (compound dose: 10 uM): the cell viability is 1.086 ± 0.0038.
Turning to `COc1ccc([C@H]2OC[C@H]3[C@@H]2CO[C@H]3c2ccc(O[C@@H]3O[C@H](CO)[C@@H](O)[C@H](O)[C@H]3O)c(OC)c2)cc1OC` [Phillyrin] (compound dose: 10 uM), the cell viability was 0.978 ± 0.024.
To `COC(=O)C1=CO[C@@H](O[C@@H]2O[C@H](CO)[C@@H](O)[C@H](O)[C@H]2O)[C@@H]2C(CO)=CC[C@H]12` [Geniposide] (compound dose: 10 uM) belongs 0.947 ± 0.031.
To `CC(=O)O[C@@H]1C[C@@]23C[C@@]24CC[C@H](O[C@@H]2OC[C@H](O)[C@H](O)[C@H]2O)C(C)(C)[C@@H]4CC[C@H]3[C@]2(C)[C@@H](O)[C@]34O[C@H](C[C@@H](C)[C@@H]3[C@@]12C)[C@@H](C(C)(C)O)O4` [Cimiracemoside D] (compound dose: 10 uM) belongs 1.02 ± 0.086; to `CC(=O)OC[C@H]1O[C@@H](OC[C@H]2O[C@@H](OC(=O)[C@]34CCC(C)(C)C[C@H]3C3=CC[C@@H]5[C@@]6(C)CC[C@H](O[C@@H]7OC[C@H](O)[C@H](O)[C@H]7O[C@@H]7O[C@H](CO)[C@@H](O)[C@H](O)[C@H]7O)C(C)(C)[C@@H]6CC[C@@]5(C)[C@]3(C)CC4)[C@H](O)[C@@H](O)[C@@H]2O)[C@H](O)[C@@H](O)[C@@H]1O[C@@H]1O[C@@H](C)[C@H](O)[C@@H](O)[C@H]1O` [Acanthopanaxoside B] (compound dose: 10 uM), 1.095 ± 0.0013.
To `COC(=O)C1=CO[C@@H](O[C@@H]2O[C@H](CO)[C@@H](O)[C@H](O)[C@H]2O)[C@@H]2[C@H](C)O[C@@H](O)C[C@H]12` [Morroniside] (compound dose: 10 uM) belongs 1.015 ± 0.0011; to `C[C@H]1[C@H](C)CC[C@]2(C(=O)O)CC[C@]3(C)C(=CC[C@@H]4[C@@]5(C)CC[C@H](O)C(C)(C)[C@@H]5CC[C@]43C)[C@H]12` [3-Epiursolic Acid] (compound dose: 10 uM), 1.02 ± 0.045; to `CC(=O)O[C@@H](C[C@@H](C)C1=C2C[C@H](O)[C@H]3[C@@]4(C)CCC(=O)C(C)(C)[C@@H]4CC[C@]3(C)[C@@]2(C)CC1=O)[C@H]1OC1(C)C` [Alisol C 23-acetate] (compound dose: 10 uM), 0.975 ± 0.008.
Turning to `C=C(C)[C@@H]1CCC2=CC(=O)C[C@@H](C)[C@]2(C)C1` [Nootkatone] (compound dose: 10 uM), the cell viability was 0.9333 ± 0.0022.
As for `C[C@@H]1CC[C@]2(C(=O)O)CC[C@]3(C)C(=CC[C@@H]4[C@@]5(C)CC[C@H](O)[C@@](C)(CO)[C@@H]5CC[C@]43C)[C@@H]2[C@]1(C)O` [Rotundic acid] (compound dose: 10 uM), the figure is 0.8829 ± 0.0033.
As to `CC(C)=CCC[C@@H](C)[C@@H]1CC[C@]2(C)C3=C(CC[C@@]12C)[C@@]1(C)CC[C@H](O)C(C)(C)[C@@H]1CC3` [Euphol] (compound dose: 10 uM), the cell viability stood at 0.977 ± 0.051.
To `Cc1cc(O)c2c(c1)C(=O)c1cc(O)cc(O[C@@H]3O[C@H](CO)[C@@H](O)[C@H](O)[C@H]3O)c1C2=O` [Emodin-8-glucoside] (compound dose: 10 uM) belongs 0.9845 ± 0.0046; to `C=C1C(=O)O[C@@H]2/C=C(\C)C[C@@H]3C=C(C[C@H](OC(=O)/C(C)=C\C)[C@@H]12)C(=O)O3` [Scabertopin] (compound dose: 10 uM), 0.873 ± 0.022; to `CC(C)=CCC[C@@H](C(=O)O)[C@H]1CC[C@@]2(C)C3=CC[C@H]4C(C)(C)[C@@H](O)CC[C@]4(C)C3=CC[C@]12C` [3-Dehydrotrametenolic acid] (compound dose: 10 uM), 1.01 ± 0.045.
In the case of `C[C@@H]1CC[C@]2(C(=O)O[C@@H]3O[C@H](CO)[C@@H](O)[C@H](O)[C@H]3O)CC[C@]3(C)C(=CC[C@@H]4[C@@]5(C)CC[C@H](O)[C@@](C)(CO)[C@@H]5CC[C@]43C)[C@@H]2[C@]1(C)O` [Pedunculoside] (compound dose: 10 uM), the cell viability is 0.967 ± 0.074.
To `CC(=O)OCC1=CO[C@@H](OC(=O)CC(C)C)[C@H]2C1=C[C@H](OC(=O)CC(C)C)[C@]21CO1` [Valepotriate] (compound dose: 10 uM) belongs 0.185 ± 0.028; to `CC12CCC(CC1=O)C2(C)C` (stereo not drawn) [(+)-Camphor] (compound dose: 10 uM), 1 ± 0.016; to `CO[C@H]1O[C@@H]2O[C@@]3(C)CC[C@H]4[C@H](C)CC[C@@H]([C@H]1C)[C@@]24OO3` [Artemether] (compound dose: 10 uM), 1 ± 0.11.
As for `COC(=O)C1=CO[C@@H](O)[C@@H]2C(CO)=CC[C@H]12` [Genipin] (compound dose: 10 uM), the figure is 1 ± 0.026.
As for `CC(C)(O)[C@H]1CC[C@@](C)([C@H]2[C@@H](O)C[C@@]3(C)[C@@H]4C[C@H](O)[C@H]5C(C)(C)[C@@H](O)CC[C@@]56C[C@@]46CC[C@]23C)O1` [Cyclogalegenin] (compound dose: 10 uM), the figure is 0.999 ± 0.043; as for `CC1=CC23C(=O)C(C=C4COC(C)(C)OC4C24OC(C)(C)OC14)C1C(CC3C)C1(C)C` (stereo not drawn) [Ingenol-3,4,5,20-diacetonide] (compound dose: 10 uM), 1.09 ± 0.23; as for `COC(=O)C[C@](O)(CCCC(C)(C)O)C(=O)O[C@@H]1C(OC)=C[C@]23CCCN2CCc2cc4c(cc2[C@H]13)OCO4` [Homoharringtonine] (compound dose: 10 uM), 0.382.
